Among the data in PubChem BioAssay (NCI) are growth values, retold here.

Some test systems named below: SK-MEL-2 melanoma; EKVX NSCLC; UO-31 renal; TK-10 renal; ACHN renal; CAKI-1 renal; A498 renal; CCRF-CEM leukemia; MOLT-4 leukemia; SR leukemia; RPMI-8226 leukemia; OVCAR-8 ovarian; OVCAR-5 ovarian; OVCAR-4 ovarian; SK-OV-3 ovarian; IGROV1 ovarian; OVCAR-3 ovarian; HS 578T breast; NCI/ADR-RES ovarian; SN12C renal.
Assay in all cases: NCI-60 one-dose screen, 48 h (100 = growth as untreated, 0 = no growth, -100 = all killed)
Common to all, as to conditions: 10 µM unless noted

Structures are written as SMILES. The panel holds about 83,000 compounds, 20% with a hit somewhere; the sample as a whole holds those more often.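 Activity criterion: percent growth below 10, measured after cells in 96-well plates were exposed to a single compound concentration for 48 hours.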 Unmarked numbers belong to inactive results. The source made the active and inactive calls.

`COc1cc(NC(=O)c2cncnc2Nc2ccc3c(ccn3Cc3ccccn3)c2)cc(OC)c1`: the growth in the test with SK-MEL-2 melanoma is 45%; in the test on EKVX NSCLC, 68.4%; in the test with UO-31 renal, 46%; with TK-10 renal, 73.3%; with ACHN renal, 66.5%; with CAKI-1 renal it was 44.2%. The growth was -12.5% (active) with A498 renal; 22.3% with CCRF-CEM leukemia; 24.9% in the test with MOLT-4 leukemia; 12.9% in the test on SR leukemia; 43.5% in the test with RPMI-8226 leukemia; 65.8% in the test with OVCAR-8 ovarian. Further, the growth in the test on OVCAR-5 ovarian was 76.6%; with OVCAR-4 ovarian it was 78.4%; with SK-OV-3 ovarian it was 57.9%; with IGROV1 ovarian it was 45.4%; in the test on OVCAR-3 ovarian it was 9.55% (active); in the test on HS 578T breast, 35.2%. Moreover, the growth with NCI/ADR-RES ovarian was 35%.

Consider `CN1CCN(CCCOc2cccc3nc(Nc4ccc(F)c(F)c4)ccc23)CC1`, for which the growth in the test on SK-MEL-2 melanoma was -49.7% (active); in the test with EKVX NSCLC, 34%; with UO-31 renal, -54.3% (active); in the test with TK-10 renal, -4.13% (active); in the test on ACHN renal, -31.4% (active); with CAKI-1 renal, -29.1% (active). For the same molecule, the growth in the test with A498 renal is 33.6%; in the test with CCRF-CEM leukemia, -26.9% (active); in the test on MOLT-4 leukemia, -38.4% (active); in the test with SR leukemia, 0.217% (active); in the test with RPMI-8226 leukemia, -14.5% (active); in the test on OVCAR-8 ovarian, 24.5%. The growth was -20.9% (active) in the test on OVCAR-5 ovarian; 39.3% with OVCAR-4 ovarian; 24.2% with SK-OV-3 ovarian; -12.4% (active) in the test with IGROV1 ovarian; 8.36% (active) in the test with OVCAR-3 ovarian; 16.8% with HS 578T breast. The growth in the test on NCI/ADR-RES ovarian was 12.1%.

`CCCCNC(=O)Oc1ccc(/C(=C(/C)Cc2ccc(OC)cc2)c2ccc(OCCN3CCCCCC3)cc2)cc1`: the growth was 102% in the test with SK-MEL-2 melanoma; 77.5% with EKVX NSCLC; 57.6% with UO-31 renal; 83.1% in the test with TK-10 renal; 102% with ACHN renal; 83.5% in the test on CAKI-1 renal. The growth with A498 renal is 98.3%; in the test with CCRF-CEM leukemia, 47.7%; in the test with MOLT-4 leukemia, 45%; in the test on SR leukemia, -44.2% (active); in the test on RPMI-8226 leukemia, 33.6%; in the test on OVCAR-8 ovarian it was 89.9%. In addition, the growth in the test on OVCAR-5 ovarian was 96%; with SK-OV-3 ovarian, 85.8%; in the test on IGROV1 ovarian, 92.3%; in the test with OVCAR-3 ovarian it was 63.9%; with HS 578T breast, 82.1%; with NCI/ADR-RES ovarian, 81.4%.

`COc1ccc(C(=O)Cn2c(C(=O)c3ccc(Cl)cc3)nc3ccccc32)cc1`: the growth in the test on SK-MEL-2 melanoma is 73.4%; in the test on EKVX NSCLC, 90.9%; with SN12C renal, 65.1%; in the test with TK-10 renal it was 99.6%; in the test with ACHN renal, 65.5%; in the test with CAKI-1 renal it was 63.5%. Also, the growth in the test with A498 renal was 77.9%; in the test on MOLT-4 leukemia it was 48.5%; with RPMI-8226 leukemia, 13%; in the test with OVCAR-8 ovarian, 69.9%; in the test with OVCAR-5 ovarian, 90.4%; in the test with OVCAR-4 ovarian, 62.4%. In addition, the growth is 98.8% in the test with SK-OV-3 ovarian; 39.7% in the test on IGROV1 ovarian; 52% in the test with OVCAR-3 ovarian; 47.2% with HS 578T breast; 35.9% with NCI/ADR-RES ovarian.

With `Cc1cc(Nc2ccc(C(=O)N3CCCC3)cc2)nc(NCCCNc2ccnc3cc(Cl)ccc23)n1`, the growth in the test on SK-MEL-2 melanoma was 99.5%; with EKVX NSCLC, 101%; in the test with UO-31 renal, 86.7%; in the test on TK-10 renal, 106%; in the test on ACHN renal, 99%; in the test with CAKI-1 renal, 99.1%. For the same molecule, the growth in the test with A498 renal is 95.2%; in the test with MOLT-4 leukemia it was 36.9%; in the test with SR leukemia, 19.1%; with OVCAR-8 ovarian, 108%; in the test on OVCAR-5 ovarian, 103%; in the test on OVCAR-4 ovarian, 70%. Also, the growth in the test on SK-OV-3 ovarian was 101%; in the test with IGROV1 ovarian it was 76.2%; in the test with OVCAR-3 ovarian, 90.3%; in the test with HS 578T breast, 92.3%; in the test on NCI/ADR-RES ovarian, 99.8%.

In the case of `C[C@]1(O)CC(=O)[C@]2(O)C3=C(C=C[C@]2(O)C1)C(=O)c1c(O)cccc1C3=O`, the growth was 89.7% in the test with SK-MEL-2 melanoma; 73.8% in the test with EKVX NSCLC; -96.6% (active) in the test on UO-31 renal; -82.8% (active) with TK-10 renal; -100% (active) in the test on ACHN renal; -59.8% (active) in the test with CAKI-1 renal. For the same molecule, the growth was 117% in the test on A498 renal; 0.446% (active) in the test with CCRF-CEM leukemia; -12.8% (active) in the test with MOLT-4 leukemia; 10.5% in the test on SR leukemia; -0.202% (active) with RPMI-8226 leukemia; 38.8% in the test with OVCAR-5 ovarian. Besides, the growth in the test on OVCAR-4 ovarian is -97.9% (active); in the test with SK-OV-3 ovarian, 98.8%; with IGROV1 ovarian, 27.1%; in the test with OVCAR-3 ovarian, -32.8% (active); in the test on HS 578T breast, 71.8%; with NCI/ADR-RES ovarian it was 47.2%.

Regarding `O=C(N/N=C/c1cc(Cl)ccc1O)c1ccccc1Nc1ccnc(C(F)(F)F)c1`, the growth in the test with SK-MEL-2 melanoma is 90.7%; with EKVX NSCLC, 22.9%; in the test with UO-31 renal it was 21.1%; in the test on TK-10 renal, 46.4%; in the test with ACHN renal it was 14.9%; in the test with CAKI-1 renal, 34.6%. Moreover, the growth was 65.7% in the test on A498 renal; 12.4% in the test with CCRF-CEM leukemia; 55% with MOLT-4 leukemia; 105% with SR leukemia; 47.2% in the test on RPMI-8226 leukemia; 63.5% in the test on OVCAR-8 ovarian. In addition, the growth is 57.4% in the test on OVCAR-5 ovarian; 28.7% in the test with OVCAR-4 ovarian; 25% in the test on SK-OV-3 ovarian; 92.5% in the test on IGROV1 ovarian; 38% in the test with OVCAR-3 ovarian; 75% in the test on HS 578T breast. In the test with NCI/ADR-RES ovarian, the growth was 22.6%.

With `Cc1ccc(/C=C(\C#N)n2nnc3cc(F)c(F)cc32)cc1`, the growth is 14.8% with SK-MEL-2 melanoma; 30.9% in the test on EKVX NSCLC; 13.2% in the test with UO-31 renal; 22.4% with TK-10 renal; 22.5% in the test with ACHN renal; 32.6% with CAKI-1 renal. Also, the growth in the test with A498 renal is 13%; in the test with CCRF-CEM leukemia it was 5.57% (active); in the test with MOLT-4 leukemia it was -2.32% (active); with SR leukemia, 7.33% (active); in the test on RPMI-8226 leukemia, 4.53% (active); with OVCAR-8 ovarian it was 6.79% (active). In addition, the growth with OVCAR-5 ovarian is -4.62% (active); with OVCAR-4 ovarian, 46%; with SK-OV-3 ovarian it was 53.6%; in the test on IGROV1 ovarian, 2.76% (active); in the test with OVCAR-3 ovarian, 7.86% (active); with HS 578T breast, 36.1%. Moreover, the growth in the test on NCI/ADR-RES ovarian is 12.9%.

Regarding `COc1cccc(/C=N/NC(=O)c2ccccc2N2CCCC2)c1O`, the growth in the test with SK-MEL-2 melanoma is -7.25% (active); in the test on EKVX NSCLC it was 41.7%; with UO-31 renal, 30.4%; with TK-10 renal, 74.9%; with ACHN renal, 31.1%; with CAKI-1 renal, 0.778% (active). Moreover, the growth in the test on A498 renal is 67.1%; with CCRF-CEM leukemia, -14% (active); in the test with MOLT-4 leukemia, 30.7%; with SR leukemia, 77.4%; in the test with RPMI-8226 leukemia it was -1.83% (active); with OVCAR-8 ovarian it was 54.9%. Further, the growth in the test with OVCAR-5 ovarian was 57.9%; in the test on OVCAR-4 ovarian, 18%; with SK-OV-3 ovarian, 63.6%; with IGROV1 ovarian, -24.3% (active); in the test on OVCAR-3 ovarian, -4.45% (active); in the test with HS 578T breast it was 87.3%. Moreover, the growth in the test with NCI/ADR-RES ovarian was 13.6%.
